{"source": "PubChem BioAssay (NCI)", "note": "Values joined by “and” are separate entries in the source; they are usually repeats but may differ in a detail not shown here. Identical values can stand only once. Compounds without any hit were thinned out: in the full panel of roughly 83,000, 20% have a hit.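 Each cell line was grown in a 96-well plate and treated with one concentration of compound for 48 hours. Values below 10 were considered active.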 Active and inactive are the calls of the source."}
{"test_system": "RXF 393 renal", "experiment": "NCI-60 one-dose screen, 48 h (100 = growth as untreated, 0 = no growth, -100 = all killed)", "conditions": "10 µM unless noted"}
{"compound": "O=c1ccc(Cn2c(C(F)(F)F)cc3c(Cl)ncnc32)c[nH]1", "growth": "86.5% (inactive)"}
{"compound": "CC[C@]12C=CCN3CC[C@]4(C(=C(C(=O)OC)C1)Nc1cc(OC)c([C@@H]5[C@H]6O[C@H]6[C@@]6(CC)CC(C(=O)OC)=C7Nc8cc(O)ccc8[C@@]78CCN5[C@@H]68)cc14)[C@@H]32", "growth": "-34.2% (active)"}
{"compound": "COc1ccc2[nH]cc(-c3cc4nc(-c5cn(C)c6ncccc56)cc(N)n4n3)c2c1", "growth": "-62.3% (active)"}
{"compound": "COc1ccc2[nH]c(=O)cc(-n3ncc(C(=O)/C=C/c4cc(OC)c(OC)c(OC)c4)c3C)c2c1", "growth": "-74.8% (active)"}
{"compound": "COc1ccc(/C=C/c2nc3ccccc3n3c(-c4cccc([N+](=O)[O-])c4)nnc23)cc1", "growth": "-85.2% (active)"}
{"compound": "O=C(Nc1ccc(Cl)c(C(F)(F)F)c1)N1CCN(c2cc(-c3cn(-c4ccccc4)nc3-c3cccc(O)c3)ccn2)CC1", "growth": "-35.4% (active)"}
{"compound": "O=C1Nc2ccccc2/C1=C/C(=O)c1cc2ccccc2oc1=O", "growth": "91.4% (inactive)"}
{"compound": "CN1CCN(C(=O)Oc2cc3c(c4ccccc24)[C@H](CCl)CN3C(=O)c2cc3cc(OCCCN4CCC4)ccc3[nH]2)[C@H]2CSSC[C@H]21", "growth": "-78.8% (active)"}
{"compound": "NS(=O)(=O)c1ccc(Nc2nc(N/N=C/c3cc(Br)c(O)c(Br)c3)nc(Nc3ccccc3)n2)cc1", "growth": "54% (inactive)"}
{"compound": "COc1ccc2c(c1)C(Sc1ccc(Cl)cc1)c1c(nc(N)c(C#N)c1N)O2", "note": "(stereo unspecified)", "growth": "56.4% (inactive)"}
{"compound": "CS(=O)(=O)Nc1cccc(-n2c(COc3ccc(OC(F)(F)F)cc3)nc3ccccc32)c1", "growth": "85.8% (inactive) and 110% (inactive)"}
